# Results reported in PubChem BioAssay (EPA / NIEHS).
# Active and inactive are the calls of the source. How the source made its calls: active means hit-call score of the fitted dose curve at least 0.9, where 1 is the maximum; inactive means score below 0.9.
# Experiment: APR_HepG2_CellCycleArrest_24hr: Apredica 24-hour HepG2 Assay for Cell Cycle Arrest (AID 2282905);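 further: cell cycle arrest scored as ratio of 2N to 4N nuclear DNA content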
# Settings: imaging, actives raise or lower the signal
# Procedure: APR_HepG2_24hr is a cell-based, multiplexed-readout assay that uses HepG2, a human liver cell line, with measurements taken at 24 hours after chemical dosing in a 384-well plate.APR_HepG2_CellCycleArrest_24hr is one of 10 assay component(s) measured or calculated from the APR_HepG2_24hr assay. It is designed to make measurements of cell phenotype, a form of morphology reporter, as detected with fluorescence intensity signals by HCS Fluorescent Imaging technology.Data from the assay component APR_HepG2_CellCycleArrest_24hr was analyzed into 1 assay endpoint. This assay endpoint, APR_HepG2_CellCycleArrest_24hr, was analyzed with bidirectional fitting relative to DMSO as the negative control and baseline of activity. Using a type of morphology reporter, measures of all nuclear dna for gain or loss-of-signal activity can be used to understand the signaling at the pathway-level as they relate to the gene . Furthermore, this assay endpoint can be referred to as a primary readout, because this assay has produced multiple assay endpoints where this one serves a signaling function. To generalize the intended target to other relatable targets, this assay endpoint is annotated to the cell cycle intended target family, where the subfamily is arrest.
# Cells were treated with dimethyl sulfoxide (DMSO) as a solvent control at a final concentration of 0.5% v/v or with compounds in DMSO with a resulting final DMSO concentration of 0.5% v/v. Compound treatment was done at concentrations of 0.39, 0.78, 1.56, 3.12, 6.24, 12.5, 25, 50, 100, and 200 uM in duplicate on each plate. Cells were treated with compounds for 1, 24, or 72 hr. Carbonyl […] m-chloro-phenylhydrazone (CCCP) and taxol were used as positive controls for mitochondrial function and cytoskeletal stability, respectively; DMSO served as the negative control for this experiment. Cells were fixed by the direct addition of 50 uL formaldehyde in Hank's Balanced Salt Solution (HBSS) to a final concentration of 3.7%. After incubation in the fixation medium for 30 min at room temperature (293-298 K), cells were rinsed twice with HBSS and treated with cell permeabilization buffer (16 uL of 0.5% Triton X-100) for 10 min at room temperature (293-298 K) before labeling. For mitochondrial membrane potential and mitochondrial measurements, pre-fixed cells were incubated with 50 uL of MitoTracker Red CMXRos (Invitrogen) at a concentration of 250 nM for 30 min before fixation. In the remaining cases, post-fixed cells were labeled by incubation with a multiplexed mixture of primary antibodies in HBSS for 60 min at room temperature (293-298 K) to detect immunoreactivity of c-Jun (1:500), phospho-histone H3 (1:100), phospho-histone H2A.x (1:200), p53 (1:400), alpha-tubulin (1:200) and Hoechst 33342 (2 ug/mL). Cells were labeled for multiplexed imaging on two separate plates: a) Hoechst 33342, MitoTracker Red, phospho-histone H3, and alpha-tubulin, and b) Hoechst 33342, phospho-histone H2A.x, and c-Jun. A final rinse with HBSS (50 uL) was performed before analysis. The primary and secondary antibodies for the proteins were phospho-histone H3 (rabbit anti-phospho-histone H3 and FITC-donkey anti-rabbit IgG), phospho-histone H2A.x (mouse anti-phospho-histone H2A.x and FITC-donkey anti-mouse IgG), c-Jun (rabbit anti-phospho-c-Jun and Cy3-donkey anti-rabbit IgG), p53 (sheep anti-p53 and Cy5-donkey anti-sheep IgG), alpha-tubulin (mouse anti-alpha-tubulin and Cy5-donkey anti-mouse IgG). These antibodies are available as the CellCiphr HepG2 assay kit (Millipore).Digital images of each well were captured using a Cellomics ArrayScan VTI (Thermo Scientific Cellomics) (0.8 NA objective, 0.63x optical coupler, and XF-93 filter set) at 20x magnification. The images were acquired using the autofocus feature of the ArrayScan instrument, which entails the following steps. First, the camera focuses on channel 1 (Hoechst 33342), where nuclei are identified. Second, a Z offset of 1 um is used for capturing mitochondria (MitoTracker Red). […]
Compound,outcome,AC50
N=C(N)c1ccc(OCCCCCOc2ccc(C(=N)N)cc2)cc1,inactive,–
CCCCC=O,inactive,–
O=C1NS(=O)(=O)c2ccccc21,inactive,–
OCC(CO)(CBr)CBr,inactive,–
CCCCCCCCCCCCOS(=O)(=O)O,inactive,–
CCCCCCCCCCCCCCC,inactive,–
Cc1[nH]nc2c1N=C(c1ccccc1Cl)c1cc([N+](=O)[O-])ccc1N2,–,0.364 µM (active)
CN(Cc1cnc2nc(N)nc(N)c2n1)c1ccc(C(=O)N[C@@H](CCC(=O)O)C(=O)O)cc1,inactive,–
CCCCC(CC)C(=O)O (stereo not drawn),inactive,–

# Experiment: APR_HepG2_NuclearSize_24hr: Apredica 24-hour HepG2 Assay for Nuclear Size (AID 2282907)
# Settings: high-content imaging, actives raise or lower the signal
# Method in brief: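 Compounds in DMSO (final 0.5%) were added to human HepG2 hepatoma cells at ten concentrations up to 200 uM for 24 hr. Fixed nuclei were stained with Hoechst 33342, and nuclear diameter was quantified from automated images.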
Compound,outcome,AC50
N=C(N)c1ccc(OCCCCCOc2ccc(C(=N)N)cc2)cc1,inactive,–
CCCCC=O,inactive,–
O=C1NS(=O)(=O)c2ccccc21,inactive,–
OCC(CO)(CBr)CBr,inactive,–
CCCCCCCCCCCCOS(=O)(=O)O,inactive,–
CCCCCCCCCCCCCCC,inactive,–
Cc1[nH]nc2c1N=C(c1ccccc1Cl)c1cc([N+](=O)[O-])ccc1N2,–,0.512 µM (active)
CN(Cc1cnc2nc(N)nc(N)c2n1)c1ccc(C(=O)N[C@@H](CCC(=O)O)C(=O)O)cc1,inactive,–
CCCCC(CC)C(=O)O (stereo not drawn),inactive,–

# Experiment: APR_HepG2_CellLoss_24hr: Apredica 24-hour HepG2 Assay for Cell Loss (AID 2282908);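 on AC50: fit in both directions so a hit may be cell loss or gain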
# Settings: high-content imaging
# Method in brief: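 Cell number is quantified by fluorescence imaging of Hoechst 33342-stained nuclei following dosing at 0.39–200 uM in 0.5% DMSO. Curves are fitted in both directions from the DMSO baseline.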
Compound,outcome,AC50
CS(=O)(=O)c1ccc([C@@H](CC2CCCC2)C(=O)Nc2cnccn2)cc1Cl,inactive,–
O=C(c1ccccc1)c1ccccc1,inactive,–
N=C(N)c1ccc(OCCCCCOc2ccc(C(=N)N)cc2)cc1,–,9.33 µM (active)
CCCCC=O,inactive,–
O=C1NS(=O)(=O)c2ccccc21,inactive,–
CCCCc1oc2ccccc2c1C(=O)c1cc(I)c(OCCN(CC)CC)c(I)c1,–,43.8 µM (active)
OCC(CO)(CBr)CBr,inactive,–
CCCCCCCCCCCCOS(=O)(=O)O,inactive,–
CCCCCCCCCCCCCCC,inactive,–
Cc1[nH]nc2c1N=C(c1ccccc1Cl)c1cc([N+](=O)[O-])ccc1N2,–,0.0391 µM (active)
CN(Cc1cnc2nc(N)nc(N)c2n1)c1ccc(C(=O)N[C@@H](CCC(=O)O)C(=O)O)cc1,inactive,–
CCCCC(CC)C(=O)O (stereo not drawn),inactive,–
O=C(CCCN1CCC(O)(c2ccc(Cl)cc2)CC1)c1ccc(F)cc1,–,87.4 µM (active)
CN(C)CCOC(c1ccccc1)c1ccccc1,inactive,–
CC(=O)Nc1ccc(O)cc1,inactive,–
